ChEMBL document CHEMBL4513216, “Probing the Open Global Health Chemical Diversity Library for Multistage-Active Starting Points for Next-Generation Antimalarials” (ACS Infect Dis, 2020)
Hit rate of the full screen: of about 68,000 compounds, about 2,700 (4%) showed an effect of 50% or more. The entries come from a sample that favours strong results as a whole.

The molecules below were run on Plasmodium berghei (assay: Screen against P. berghei liver stage (PbLuc), transformed with Luciferase, at 2uM). Details: tested at 2 uM.
Type: functional, HepG2

SMILES | INHIBITION
CCCN1CCCN(C(=O)c2ccc(Oc3cccnc3)cc2)CC1 | 35.37%
CCN1CC2(CCC1=O)CCN(Cc1cscn1)CC2 | 50.32%
Cc1oc(C(C)C)cc1C(=O)N1CCN(c2cnn(C)c(=O)c2)CC1 | 86.36%
Cc1noc(C(C)C)c1C(=O)NCCCN1CCC(C)CC1 | -15.34%
CCOCC1CN(c2ccncn2)Cc2cnn(CC)c21 (centres undefined) | 32.69%
Cn1c(=O)n(C)c2cc(C3SCC(=O)Nc4ccsc43)ccc21 (centres undefined) | 74.91%
Cc1nn(C)c(N(C)C)c1CNCc1ccc(Cn2cccn2)cc1 | 44.37%
COc1cccc(CNCC2CCN(CC(C)O)CC2)c1OC (centres undefined) | 61.96%
Cc1cc(C)c(CNC(=O)C2CCN(c3cnccn3)CC2)c(=O)[nH]1 | -7.02%
Cc1cc(C)c(CNC(=O)NCCCNc2ccccn2)c(=O)[nH]1 | 34.65%
Cc1nc(N2CCC(O)(c3ccc(F)cc3)CC2)c2c(C)nn(C)c2n1 | 15.92%
COc1cccc(C2CC(=O)Nc3nc(N4CCCCC4)sc32)c1OC (centres undefined) | -18.15%
O=C(Nc1ccccc1)c1nn(C2CCS(=O)(=O)C2)c2c1CCCC2 (centres undefined) | 73.37%
CNC(=O)[C@H]1C[C@@H]2CCN(CCc3ccccc3)C[C@@H]2O1 | 21.77%
CC(C)N1[C@H](Cn2cncn2)C[C@@H]2CN(Cc3cccs3)CC[C@@H]21 | 13.25%
CCn1cnnc1C1CCN(C(=O)c2ccccc2F)CC1 | -19.35%
CCOC1CCC2(CCN(C(=O)c3c[nH]cn3)CC2)c2ccccc21 (centres undefined) | 28.46%
CC(C)c1noc(C(C)S(=O)(=O)Cc2nc(C3CC3)no2)n1 (centres undefined) | -17.22%
Cc1cc(CNC2(CO)CCOCC2)ccc1Br | 51.08%
CC(C)C(O)CCNC(=O)Nc1cc(F)ccc1-n1cccn1 (centres undefined) | 37.43%
CC(C)NC(=O)N1CCCC2(CCN(c3ccsc3)C2=O)C1 (centres undefined) | 17.77%
CCOCC1CCN(C(=O)C(c2ccccc2F)N(C)C)CC1 (centres undefined) | -45.44%
Cc1cc(C)cc(C(C)NCc2nnc(C)s2)c1 (centres undefined) | 38.67%
c1cnc2[nH]c(C3CCNCC3)c(CN3CCOCC3)c2c1 | 26.98%
Cc1nn(C)c(N2CCOCC2)c1CNC(C)c1ccco1 (centres undefined) | -39.37%
Cc1ccc(C)c2c1NC(=O)C2CC(=O)O (centres undefined) | 42.8%
Cc1cccc(-n2nnnc2C(C)(C)Nc2ccccc2C)c1 | -20.72%

SMILES | INHIBITION
O=C(CCc1ccccc1)NCC(O)c1c(F)cccc1F (centres undefined) | -17.44%
CCn1ncc2[nH]c(-c3cc(OC)c(OC)cc3OC)nc21 | 13.04%
CN(CC1Cc2ccccc2CN1C)C(=O)CSc1nccn1C (centres undefined) | 53.61%
CC(C)N1CCN(C(=O)c2ccccc2NCc2cccnc2)CC1 | 8.73%
Cc1cc(Cc2ccccc2F)cc(C2CCCNC2)n1 (centres undefined) | 4.91%
CC(=O)N1CCO[C@@H]2CN(C(=O)NCc3ccccc3)CC[C@@H]2C1 | 11.79%
CCc1nc(CN2CCCC(NCc3cc(C)no3)C2)no1 (centres undefined) | -2.1%
CNC(=O)c1cccc(C2CNCCN2C(=O)c2ccn(C)n2)c1 (centres undefined) | 24.56%
O=C(CC1CCCC1)N1CCOC(c2nc(-c3ncccn3)no2)C1 (centres undefined) | 57.82%
Fc1cnc(N2C[C@H]3CCC[C@@]3(COc3ccccn3)C2)nc1 | -27.16%
CN(C)S(=O)(=O)NC1CCCc2c1cnn2-c1ccc(C(C)(C)C)cc1 (centres undefined) | 75.11%
O=C(NCc1cn2cccnc2n1)C1CC(=O)N(Cc2cccnc2)C1 (centres undefined) | -23.46%
CO[C@H]1CN(C(=O)OC(C)(C)C)CC1NCc1ccco1 (some centres undefined) | 32.73%
CC(C)NC(=O)[C@@H]1CC[C@@H]2[C@@H](CCN2Cc2cn(C)c3ccccc23)O1 | 29.43%
CSc1ccc2c(C)cc(N[C@@H](C)CO)nc2c1 | 71.67%
CN(C)C(=O)NC1COC2(CCN(Cc3ccccc3)CC2)C1 (centres undefined) | 0.14%
CN(Cc1ccc(F)cc1F)CC(C)(CO)CO | 38.67%
COCc1cccc(NC(=O)NCCCN(C)S(C)(=O)=O)c1 | 30.98%
O=C(Nc1nccs1)N(CCO)Cc1ccsc1 | -14.3%
CNc1oc(COc2ccc3c(c2)OCO3)nc1C#N | -6.53%
Cc1nnc(CN(Cc2cccc(Br)c2)C2CC2)o1 | -21.25%
CC(CNC(=O)c1cc(Cl)ccc1F)N1CCCC1 (centres undefined) | 50.94%
CC(CNC(=O)N1CCN(CC(F)F)CC1)Cc1cccs1 (centres undefined) | -47.2%
Cc1ccc(C(O)CNC(=O)NCc2c(C)cc(C)[nH]c2=O)cc1 (centres undefined) | -11.2%
COc1ccnc(CN2CCCC(CCc3ccccc3)C2)c1OC (centres undefined) | 11.37%
Cc1occc1C(=O)N1CCC(C(O)c2ccc(Cl)cc2)CC1 (centres undefined) | 59.03%
OCc1n[nH]c(-c2ccc(F)cc2)n1 | 27.8%
